# Source: the OligoGym collection
# What was measured:
# Experiment in all cases: pooled miR-30 sensor sort-seq; sequence = guide strand
# Conditions in all cases: shRNA
# KRTAP10-10 = target: KRTAP10-10
# L1TD1 = target: L1TD1
# LARP1B = target: LARP1B
# LIPA = target: LIPA
# LONP1 = target: LONP1
# LRDD = target: LRDD
# LRRC15 = target: LRRC15
# LTA4H = target: LTA4H
# MAN1C1 = target: MAN1C1
# MCM6 = target: MCM6
# MEPCE = target: MEPCE
# MMADHC = target: MMADHC
# MOBKL1B = target: MOBKL1B
# MOV10 = target: MOV10
# MON2 = target: MON2
# MPG = target: MPG
# MPDU1 = target: MPDU1
# MRC1L1 = target: MRC1L1
# MTX3 = target: MTX3
# MYST4 = target: MYST4
# NCAPG2 = target: NCAPG2
# NARF = target: NARF
# NAT9 = target: NAT9
# NBPF1 = target: NBPF1
# NAT8L = target: NAT8L
# NCSTN = target: NCSTN
# NKIRAS2 = target: NKIRAS2
# NHP2 = target: NHP2
# NKPD1 = target: NKPD1
# NGDN = target: NGDN
# Further: reference of the scale not given here.
sequence,measurement,setting,value
TTACAGACGGGCACGCAGCAGA,sensor-assay potency score (higher = more potent),KRTAP10-10,-0.719
TGCAGGAGCTGGTGTAGCCTGA,sensor-assay potency score (higher = more potent),KRTAP10-10,-0.876
TTCTTTGACAAATTCATCCTCT,sensor-assay potency score (higher = more potent),L1TD1,0.858
TGATCTTACAACATCTAAGTGG,sensor-assay potency score (higher = more potent),LARP1B,-0.00509
TAAATGTGTTTTTTCGTCCTAT,sensor-assay potency score (higher = more potent),LARP1B,0.39
TATGACATGAGTGCAAACGTGG,sensor-assay potency score (higher = more potent),LIPA,-0.073
TACAAAGTAGTATTCGCCCTGC,sensor-assay potency score (higher = more potent),LIPA,-0.272
TTCAAATTCCTTCTTCAGCAGG,sensor-assay potency score (higher = more potent),LONP1,-0.339
AATCCTCTGAAGCATCTCCTGC,sensor-assay potency score (higher = more potent),LRDD,-1.15
TACAGGTCCAAGCTCAGCCGGT,sensor-assay potency score (higher = more potent),LRDD,-1.52
TAGTCAGATCAGTGTAGTCTTC,sensor-assay potency score (higher = more potent),LRRC15,-1.03
TTTGACTTCTTGTCCATTGATC,sensor-assay potency score (higher = more potent),LTA4H,-0.618
TTTCACAGAAGGAGTGTCCTGA,sensor-assay potency score (higher = more potent),LTA4H,0.561
TTCGATCTTCCTGAGGACCTTG,sensor-assay potency score (higher = more potent),MAN1C1,0.041
TAAAGTCACACTTGTCACCAGC,sensor-assay potency score (higher = more potent),MCM6,-0.442
TTGTGGAACAGGTACACAGGAC,sensor-assay potency score (higher = more potent),MEPCE,-0.946
TTCGAGAGCATATATCTGGAGG,sensor-assay potency score (higher = more potent),MMADHC,-0.923
TTGTGTTACAGTCAGAATCATT,sensor-assay potency score (higher = more potent),MMADHC,-1.32
TATGTGATAACAACAAGAGTGG,sensor-assay potency score (higher = more potent),MOBKL1B,-0.235
TTTTGGTGCAGAACATTTGATT,sensor-assay potency score (higher = more potent),MOBKL1B,-0.935
AAGCTGATCTTGAAGTCGCGGT,sensor-assay potency score (higher = more potent),MOV10,0.0595
AACATCTACAACTATTTGCAGG,sensor-assay potency score (higher = more potent),MON2,-1.11
TTGAAGGTAAAGTTCACCTTGA,sensor-assay potency score (higher = more potent),MOV10,0.564
TCATGCAGAAGTACATGCCGTA,sensor-assay potency score (higher = more potent),MPG,0.083
TTCTTCTACTGAACCCACCTTC,sensor-assay potency score (higher = more potent),MOV10,-0.0526
TTAATTGCCTCCACTAACGTGA,sensor-assay potency score (higher = more potent),MOV10,0.283
TTCAGGTAGGAAGTCACTGTGG,sensor-assay potency score (higher = more potent),MOV10,-0.627
TCTGTCGACCACACTGACCCAG,sensor-assay potency score (higher = more potent),MPG,-0.682
TTCCACTAAAAGAAAACCCTGG,sensor-assay potency score (higher = more potent),MPDU1,0.439
TGCTCTAGCTGGTCGCTGCTTC,sensor-assay potency score (higher = more potent),MPG,-0.856
TTTCACAGTCTGTCCTCTGTAG,sensor-assay potency score (higher = more potent),MPDU1,0.208
TCTAGCTGGTCGCTGCTTCTTT,sensor-assay potency score (higher = more potent),MPG,-0.646
TGGTCGAAGAACTCCAACCCCA,sensor-assay potency score (higher = more potent),MPG,-1.62
TTACACAGCTGGAAATTGCTGC,sensor-assay potency score (higher = more potent),MPDU1,0.224
TTGGACATCTCCTTTAACGGGT,sensor-assay potency score (higher = more potent),MON2,-0.305
TTGTACAGGGAGTTGTAGGTGA,sensor-assay potency score (higher = more potent),MOV10,0.0022
TAAACTAATATTGAGTTCTTGG,sensor-assay potency score (higher = more potent),MON2,-0.234
TAATAGTACATGTACAGGGCTT,sensor-assay potency score (higher = more potent),MPDU1,-0.0728
TTCACCTTGAAGGTCAGCCCAT,sensor-assay potency score (higher = more potent),MOV10,-0.593
TAAATGATGTACACGTACAGGG,sensor-assay potency score (higher = more potent),MPG,-0.261
TACAGCTTCATCCTGTGCCAGG,sensor-assay potency score (higher = more potent),MPG,-1.03
TAAAAGAATCGGCACGAGCAGC,sensor-assay potency score (higher = more potent),MPDU1,-0.833
TTGAGTTTCACATCTGAGGGCA,sensor-assay potency score (higher = more potent),MOV10,0.674
TATTCCTGCAGCTTCTTCTTGG,sensor-assay potency score (higher = more potent),MOV10,0.321
TAGAAAATCTGTCACAACCAAC,sensor-assay potency score (higher = more potent),MON2,-1.49
TTGATCTCTGCGATCTCCTTAG,sensor-assay potency score (higher = more potent),MOV10,-0.607
TATTTGACCAACAAATTCCTTA,sensor-assay potency score (higher = more potent),MON2,-0.301
TGAATGGAAGTGAAGATTCGGG,sensor-assay potency score (higher = more potent),MPDU1,-0.586
TTTCTAAGGATCTGGATCCATC,sensor-assay potency score (higher = more potent),MPDU1,-1.09
TTCTTTTGCCCCATCCGTCGGC,sensor-assay potency score (higher = more potent),MPG,-0.549
TTTCTTTACAGAACTCCAGGAA,sensor-assay potency score (higher = more potent),MOV10,-0.0759
TAGCTGGTCGCTGCTTCTTTTG,sensor-assay potency score (higher = more potent),MPG,-2.15
TTTCTCAGGTAAAAGAATCGGC,sensor-assay potency score (higher = more potent),MPDU1,0.459
TAGTGCATGACCAGGAAGCAGA,sensor-assay potency score (higher = more potent),MPDU1,-0.943
TAACGTGACAGTCTTGCCGGTG,sensor-assay potency score (higher = more potent),MOV10,-0.472
TCCTCTGTAGTGCATGACCAGG,sensor-assay potency score (higher = more potent),MPDU1,-1.87
ATGCTGTAGACCATGGTCCCAG,sensor-assay potency score (higher = more potent),MPDU1,-1.15
TTCATGCAGAAGTACATGCCGT,sensor-assay potency score (higher = more potent),MPG,-0.872
TTGGTCGTAGCATTTCTCAGGT,sensor-assay potency score (higher = more potent),MPDU1,0.125
TCGACCACACTGACCCAGGGGC,sensor-assay potency score (higher = more potent),MPG,-0.746
AAGAACTCCAACCCCAGTCGGG,sensor-assay potency score (higher = more potent),MPG,-0.896
TTTCTCATCTCTGTGAATCTTG,sensor-assay potency score (higher = more potent),MRC1L1,0.274
TTTCTGAACAATCCTATCCAAA,sensor-assay potency score (higher = more potent),MRC1L1,-1.03
TTTAGGAAACCGTACTTTGTAA,sensor-assay potency score (higher = more potent),MTX3,-0.773
TTACAGACAACAATCGTTGCTT,sensor-assay potency score (higher = more potent),MYST4,0.972
TTGAGTCTCGGCACAATCCTGA,sensor-assay potency score (higher = more potent),MYST4,0.672
TATAATAACACATTCCAGTAGG,sensor-assay potency score (higher = more potent),NCAPG2,-0.388
TTGAACAGCTCCTTGGCCGCAT,sensor-assay potency score (higher = more potent),NARF,0.2
TTAGTCTCCAGACTCCTCCTTA,sensor-assay potency score (higher = more potent),NCAPG2,0.238
TGAAGGTACACTTGTCTGCATC,sensor-assay potency score (higher = more potent),NAT9,-1.11
TACACTTGTCTGCATCTTCCTG,sensor-assay potency score (higher = more potent),NAT9,-0.99
TCTGATTTCATCCACTCGTGGT,sensor-assay potency score (higher = more potent),NAT9,-0.312
TCTTCGTTGATCTTCTTCCCCT,sensor-assay potency score (higher = more potent),NBPF1,-0.277
TGCCTCGGAAACGTGAGTCCAC,sensor-assay potency score (higher = more potent),NAT8L,-0.669
TTGTCTGCATCTTCCTGCCAGC,sensor-assay potency score (higher = more potent),NAT9,-1.08
TAGATCTGTGAGGAAGAGGTTC,sensor-assay potency score (higher = more potent),NAT9,-0.334
TAGCGGTGGTAGCGGACCTGGA,sensor-assay potency score (higher = more potent),NAT8L,-1.68
TTGTGCACCACGGCGAACTCCA,sensor-assay potency score (higher = more potent),NAT8L,-0.938
TTTATGAGGTCTTCGCACTCTT,sensor-assay potency score (higher = more potent),NBPF1,0.0563
TTCTGAGCAGAACTTGTGCTGA,sensor-assay potency score (higher = more potent),NCAPG2,-0.264
TGAGTCCACAGACATCCGCAGC,sensor-assay potency score (higher = more potent),NAT8L,-1.61
TAAGGCTTCTCTTCCACGTGGC,sensor-assay potency score (higher = more potent),NAT9,0.678
TTGTTCACATGCAGTCTGCTGT,sensor-assay potency score (higher = more potent),NAT9,-0.324
TTGTCCTCCTCGTGGGCCCGTG,sensor-assay potency score (higher = more potent),NAT8L,-1.12
TACAGTCTACAAAACTCCCATC,sensor-assay potency score (higher = more potent),NAT8L,-1.25
TCAAACGCTGCAGCTCCTCTGA,sensor-assay potency score (higher = more potent),NAT9,-0.784
ACACTTGTCTGCATCTTCCTGC,sensor-assay potency score (higher = more potent),NAT9,0.498
TTATGAGGTCTTCGCACTCTTC,sensor-assay potency score (higher = more potent),NBPF1,-1.54
TTCGTTGATCTTCTTCCCCTTC,sensor-assay potency score (higher = more potent),NBPF1,-0.152
TTGGTCTTCTTCCTCTTCCTGG,sensor-assay potency score (higher = more potent),NBPF1,-0.175
TTTCTTACTACATTCCTTGCGC,sensor-assay potency score (higher = more potent),NARF,0.306
TTGATTTCTAAAATGTTCGTCT,sensor-assay potency score (higher = more potent),NBPF1,0.0571
TCTTAGGGTACAAACTACCGTT,sensor-assay potency score (higher = more potent),NAT8L,-0.674
TGAAGTTTCTGGAACATCCGGA,sensor-assay potency score (higher = more potent),NAT9,0.756
TTTTCTTCGTTGATCTTCTTCC,sensor-assay potency score (higher = more potent),NBPF1,-0.0891
TAAAATGTTCGTCTCTGCCTTC,sensor-assay potency score (higher = more potent),NBPF1,-0.476
TAACTTATTAGAAAATGTGTTG,sensor-assay potency score (higher = more potent),NAT8L,-0.872
TTCGTCTCTGCCTTCTCGCTGG,sensor-assay potency score (higher = more potent),NBPF1,0.0322
TTAACAAAATCTGAGCTGCAAG,sensor-assay potency score (higher = more potent),NAT8L,-1.08
ATCCGCAGCAGCTCCACCGTGT,sensor-assay potency score (higher = more potent),NAT8L,-0.56
ATCCACTCGTGGTACCTGCTGG,sensor-assay potency score (higher = more potent),NAT9,-0.384
TAAGCAATGACGAATAACGTGA,sensor-assay potency score (higher = more potent),NCAPG2,0.14
TTGAGGAAACCACAGAGTCTTC,sensor-assay potency score (higher = more potent),NARF,-1.68
TTGGCGATGCCCTTGCCTCGGA,sensor-assay potency score (higher = more potent),NAT8L,-0.817
TTCATCCACTCGTGGTACCTGC,sensor-assay potency score (higher = more potent),NAT9,-1.04
TTCTCTGTCCCTTCGCTCGCTT,sensor-assay potency score (higher = more potent),NAT8L,-0.787
TTGGAGTAAACACCAAACCCAT,sensor-assay potency score (higher = more potent),NCSTN,-1.26
TGAGTCAACATTCTCTAACTGC,sensor-assay potency score (higher = more potent),NCSTN,0.0625
TTGAGCAGCTCCACACGCTGAA,sensor-assay potency score (higher = more potent),NKIRAS2,-0.404
TAGACATAGGGCAAATTTCGGT,sensor-assay potency score (higher = more potent),NHP2,-0.754
TGTAAGTCACACTTGTTGCCAA,sensor-assay potency score (higher = more potent),NKIRAS2,0.157
AAAGACTCTCTGCTATCTGTGC,sensor-assay potency score (higher = more potent),NKIRAS2,-0.545
TTTGTAGAGCTTCCGCGTGAGG,sensor-assay potency score (higher = more potent),NHP2,-1.63
TTGACCAGCAGCTCCTGGTAGG,sensor-assay potency score (higher = more potent),NHP2,-0.886
TTCTGCTTCACCGCTTTCTTGA,sensor-assay potency score (higher = more potent),NHP2,-0.609
TTGTCGGGCACGTACTCGTAGA,sensor-assay potency score (higher = more potent),NKPD1,-1.44
TTCGCCGTCCTTTCTCTCGCTT,sensor-assay potency score (higher = more potent),NGDN,-0.269
TATAATAGGAACTCAGACCCAA,sensor-assay potency score (higher = more potent),NKIRAS2,-0.0468
TTGCGTCATCTTGCTGGCCAAG,sensor-assay potency score (higher = more potent),NKIRAS2,-1.52
TGCATTTGTAGAGCTTCCGCGT,sensor-assay potency score (higher = more potent),NHP2,-0.805
